Results from the supplement of paper PMC4466140.

Molecular target: ScBbc1
Test: SPOT peptide array binding signal intensity (averaged, normalized) (arbitrary units (background-subtracted, floor 0; scale differs between SH3 domains)); higher = stronger binding of the SH3 domain to the peptide
Summary of the method: (§1)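 Peptides were synthetic 15-mers on cellulose membranes, with every cysteine replaced by serine. They were incubated overnight at 4°C with GST-SH3 domains from four yeast species at 10 μg/ml in TBS-based blocking buffer. Binding signal, the replicate-averaged normalized and background-subtracted spot intensity, is in arbitrary units that differ between domains.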

Binder | SPOT peptide array binding signal intensity
RFKRHRLEFPFNESE | 11.5

Molecular target: ScBem1-D1
Test: as above
Summary of the method: as §1

Binder | SPOT peptide array binding signal intensity
RFKRHRLEFPFNESE | 52

Molecular target: ScBzz1-D1
Test: as above
Summary of the method: as §1

Binder | SPOT peptide array binding signal intensity
RFKRHRLEFPFNESE | 12

Molecular target: ScBzz1-D2
Test: as above
Summary of the method: as §1

Binder | SPOT peptide array binding signal intensity
RFKRHRLEFPFNESE | 1

Molecular target: ScCyk3
Test: as above
Summary of the method: as §1

Binder | SPOT peptide array binding signal intensity
RFKRHRLEFPFNESE | 112

Molecular target: ScFus1
Test: as above
Summary of the method: as §1

Binder | SPOT peptide array binding signal intensity
RFKRHRLEFPFNESE | 286

Molecular target: ScHof1
Test: as above
Summary of the method: as §1

Binder | SPOT peptide array binding signal intensity
RFKRHRLEFPFNESE | 5.25

Molecular target: ScHse1
Test: as above
Summary of the method: as §1

Binder | SPOT peptide array binding signal intensity
RFKRHRLEFPFNESE | 1570

Molecular target: ScLsb1
Test: as above
Summary of the method: as §1

Binder | SPOT peptide array binding signal intensity
RFKRHRLEFPFNESE | 36.2

Molecular target: ScLsb2
Test: as above
Summary of the method: as §1

Binder | SPOT peptide array binding signal intensity
RFKRHRLEFPFNESE | 3

Molecular target: ScLsb3
Test: as above
Summary of the method: as §1

Binder | SPOT peptide array binding signal intensity
RFKRHRLEFPFNESE | 80

Molecular target: ScLsb4
Test: as above
Summary of the method: as §1

Binder | SPOT peptide array binding signal intensity
RFKRHRLEFPFNESE | ≤ 0

Molecular target: ScMyo3
Test: as above
Summary of the method: as §1

Binder | SPOT peptide array binding signal intensity
RFKRHRLEFPFNESE | ≤ 0

Molecular target: ScMyo5
Test: as above
Summary of the method: as §1

Binder | SPOT peptide array binding signal intensity
RFKRHRLEFPFNESE | 3.5

Molecular target: ScNbp2
Test: as above
Summary of the method: as §1

Binder | SPOT peptide array binding signal intensity
RFKRHRLEFPFNESE | 154

Molecular target: ScPex13
Test: as above
Summary of the method: as §1

Binder | SPOT peptide array binding signal intensity
RFKRHRLEFPFNESE | ≤ 0

Molecular target: ScRvs167
Test: as above
Summary of the method: as §1

Binder | SPOT peptide array binding signal intensity
RFKRHRLEFPFNESE | 25.3

Molecular target: ScSho1
Test: as above
Summary of the method: as §1

Binder | SPOT peptide array binding signal intensity
RFKRHRLEFPFNESE | 756

Molecular target: ScSla1-D1-D2
Test: as above
Summary of the method: as §1

Binder | SPOT peptide array binding signal intensity
RFKRHRLEFPFNESE | 358

Molecular target: ScSla1-D3
Test: as above
Summary of the method: as §1

Binder | SPOT peptide array binding signal intensity
RFKRHRLEFPFNESE | 11.8

Molecular target: SpAbp1-D1
Test: as above
Summary of the method: as §1

Binder | SPOT peptide array binding signal intensity
RFKRHRLEFPFNESE | 419

Molecular target: SpBbc1
Test: as above
Summary of the method: as §1

Binder | SPOT peptide array binding signal intensity
RFKRHRLEFPFNESE | 2.5

Molecular target: SpBzz1-D1
Test: as above
Summary of the method: as §1

Binder | SPOT peptide array binding signal intensity
RFKRHRLEFPFNESE | 127

Molecular target: SpBzz1-D2
Test: as above
Summary of the method: as §1

Binder | SPOT peptide array binding signal intensity
RFKRHRLEFPFNESE | ≤ 0

Molecular target: SpCyk3
Test: as above
Summary of the method: as §1

Binder | SPOT peptide array binding signal intensity
RFKRHRLEFPFNESE | ≤ 0

Molecular target: SpHof1
Test: as above
Summary of the method: as §1

Binder | SPOT peptide array binding signal intensity
RFKRHRLEFPFNESE | 68.2

Molecular target: SpHof1-2
Test: as above
Summary of the method: as §1

Binder | SPOT peptide array binding signal intensity
RFKRHRLEFPFNESE | 12.2

Molecular target: SpHof1-3
Test: as above
Summary of the method: as §1

Binder | SPOT peptide array binding signal intensity
RFKRHRLEFPFNESE | 348

Molecular target: SpHse1
Test: as above
Summary of the method: as §1

Binder | SPOT peptide array binding signal intensity
RFKRHRLEFPFNESE | 640

Molecular target: SpLsb1
Test: as above
Summary of the method: as §1

Binder | SPOT peptide array binding signal intensity
RFKRHRLEFPFNESE | 10.8

Molecular target: SpLsb4
Test: as above
Summary of the method: as §1

Binder | SPOT peptide array binding signal intensity
RFKRHRLEFPFNESE | 30.5

Molecular target: SpMyo1
Test: as above
Summary of the method: as §1

Binder | SPOT peptide array binding signal intensity
RFKRHRLEFPFNESE | 0.5

Molecular target: SpNbp2
Test: as above
Summary of the method: as §1

Binder | SPOT peptide array binding signal intensity
RFKRHRLEFPFNESE | 298

Molecular target: SpPex13
Test: as above
Summary of the method: as §1

Binder | SPOT peptide array binding signal intensity
RFKRHRLEFPFNESE | 15

Molecular target: SpRvs167
Test: as above
Summary of the method: as §1

Binder | SPOT peptide array binding signal intensity
RFKRHRLEFPFNESE | 22.5

Molecular target: SpSla1-D1-D2
Test: as above
Summary of the method: as §1

Binder | SPOT peptide array binding signal intensity
RFKRHRLEFPFNESE | ≤ 0

Molecular target: SpSla1-D3
Test: as above
Summary of the method: as §1

Binder | SPOT peptide array binding signal intensity
RFKRHRLEFPFNESE | 26
